An excerpt weighted towards active compounds, which were near 1.6% of everything screened.
KCNQ2 block – KCNQ2 (rat) channel inhibition; O88943; CHO-K1 KCNQ2, FluxOR thallium flux, 20 min; hits give low values; B-score at 10 µM; 310,000 compounds, 1.1% hits; AID 2156;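 active = fluorescence ratio B-score at most minus 3 library SDs, with starting brightness B-score within 2 library SDs, cut at about -5.5 in these data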
KCNQ2 pot – enhances the rat KCNQ2 potassium channel | AID 2239 | B-score at 10 µM | O88943 | 310,000 compounds, 0.54% hits | CHO-K1 KCNQ2, FluxOR thallium flux fluorescence; hits give high values;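 active = fluorescence ratio B-score at least 3 SD of library B-scores, with initial fluorescence B-score within 3 of them, cut at about 5.3 in these data; same plate scores as AID 2156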;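 also: B-score of peak minus minimum over baseline fluorescence ratio after K+ and Tl+ stimulus; positive B-score means potentiation of KCNQ2 with more thallium influx and brighter signal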
KCNQ2 inh conf – rat KCNQ2 channel inhibition, confirmatory screen; shares compounds with KCNQ2 block; KCNQ2-expressing cells, thallium flux; hits give low values; activity change, negative = inhibition, % at 10 µM; 1,000 compounds, 57% hits;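 also: 0% = vehicle wells and values are ratio percent relative to vehicle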
KCNQ1 spec – KCNQ2 inhibitor that also affects human KCNQ1 channel | shares compounds with KCNQ2 block | KCNQ1-expressing cells, FluxOR thallium flux fluorescence; hits give low values | activity change, negative = inhibition, % at 10 µM | 1,000 compounds, 15% hits | AID 493026;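 active = activity change at least 3 SD of negative controls below their mean in both duplicate wells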;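 also: CHO cells stably transfected with KCNQ1 and depolarized by potassium stimulus; peak minus minimum fluorescence over baseline after thallium addition; 0% = vehicle negative control and -100% = blank without thallium stimulus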
Target sequence (P51787 whole entry, looked up): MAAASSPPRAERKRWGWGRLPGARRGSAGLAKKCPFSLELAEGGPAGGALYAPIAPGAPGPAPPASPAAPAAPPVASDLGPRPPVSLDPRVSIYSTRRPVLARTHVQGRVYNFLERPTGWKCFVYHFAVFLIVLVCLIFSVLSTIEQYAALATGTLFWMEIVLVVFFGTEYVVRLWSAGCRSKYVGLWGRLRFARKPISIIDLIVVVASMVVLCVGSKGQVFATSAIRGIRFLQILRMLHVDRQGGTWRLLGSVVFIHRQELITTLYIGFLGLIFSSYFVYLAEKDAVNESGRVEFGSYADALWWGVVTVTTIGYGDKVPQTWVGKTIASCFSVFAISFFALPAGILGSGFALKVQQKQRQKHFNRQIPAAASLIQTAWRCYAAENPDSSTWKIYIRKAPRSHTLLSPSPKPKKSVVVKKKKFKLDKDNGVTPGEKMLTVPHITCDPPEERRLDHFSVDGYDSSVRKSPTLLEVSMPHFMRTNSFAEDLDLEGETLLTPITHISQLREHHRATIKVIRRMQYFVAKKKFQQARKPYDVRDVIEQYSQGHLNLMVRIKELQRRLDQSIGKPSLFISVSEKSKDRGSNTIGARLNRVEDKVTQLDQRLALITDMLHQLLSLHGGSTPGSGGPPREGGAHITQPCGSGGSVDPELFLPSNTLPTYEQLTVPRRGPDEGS
CHO Tl ctr – KCNQ2 inhibitor counter-screen hit in parental CHO cells | shares compounds with KCNQ2 block | thallium flux counter-screen; hits give low values | activity change, % at 10 µM | 1,000 compounds, 14% hits | AID 493029;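 also: 0% = vehicle negative controls with stimulus buffer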
KCNQ2 inh confirm – blocks rat KCNQ2 current in automated patch clamp; shares compounds with KCNQ2 block; KCNQ2-expressing cells; calls only at 10 µM; 550 compounds, 49% hits; AID 588531
* marks the source's active call; other numbers are inactive results; i = inactive; · = no result shown; + = active, no number. Unless noted, no rule for the calls is given here.

SMILES	KCNQ2 block	KCNQ2 pot	KCNQ2 inh conf	KCNQ1 spec	CHO Tl ctr	others
COc1cc(NC(=O)COc2cc3oc(=O)cc(C)c3cc2Cl)cc(OC)c1OC	i	2.4	·	·	·
O=S(=O)(NCCOc1ccccc1Cl)c1ccc2oc3ccccc3c2c1	-6.78*	-6.78	i	i	i
Cc1ccccc1Cn1ccc(=NCc2ccccc2)cc1	i	·	·	·	·
Cc1ccc(-n2nnnc2SCC(=O)NC2CCCc3ccccc32)cc1 (stereo unspecified)	i	·	·	·	·
CCCCCC(=O)Nc1cccc(C2=NOC3(C2)C[C@@H](C(N)=O)N(C(=O)C2(C)CC2)C3)c1 (stereo partly specified)	i	0.16	·	·	·
COc1ccc(C(=O)C/C(=C\C(=O)c2ccc(C)cc2)c2ccccc2)cc1	-7.67*	-7.67	i	i	i
CCOc1cc(CNc2ccc(Br)cc2)cc(Br)c1OCC(=O)NC(C)(C)C	-6.83*	-6.83	-24.0%*	i	i	KCNQ2 inh confirm=i
O=C(Cn1cnc2c(nnn2Cc2ccccc2F)c1=O)NCc1ccco1	i	0.16	·	·	·
CN(Cc1ccccc1)S(=O)(=O)c1ccc(Cl)nc1	i	·	·	·	·
Cc1ccnc(NCc2cccc3ccccc23)c1	-6.92*	-6.92	-40.0%*	-29.0%*	-28.5%*
COc1cccc(C(C[N+](=O)[O-])c2c(C)[nH]n(-c3ccccc3)c2=O)c1 (stereo unspecified)	-11.6*	-11.6	i	i	i
Cc1cc(C)n2nc(CNS(=O)(=O)c3ccc(CC(C)C)cc3)nc2n1	i	·	·	·	·
CCN(CC)S(=O)(=O)c1ccc(NC(=O)COC(=O)CCc2cc(OC)c(OC)c(OC)c2)cc1	i	0.56	·	·	·
Cc1cc(C)c(S(=O)(=O)N(C)c2ccccc2)c(C)c1	-7.47*	-7.47	-31.0%*	i	i	KCNQ2 inh confirm=i
O=C(CCc1nc2ccccc2[nH]1)Nc1ccc(F)cc1	i	·	·	·	·
O=C(Nc1cccc(-c2csc(Nc3ccccc3)n2)c1)c1ccccc1	-6.8*	-6.8	i	i	i
CCC(CC)C(=O)N(CCc1ccc(OC)cc1)Cc1nc2ccccc2c(=O)[nH]1	-9.49*	-9.49	-29.5%*	i	i	KCNQ2 inh confirm=+
Cc1ccc([N+](=O)[O-])cc1NC(=S)NC(=O)c1cccs1	i	1.52	·	·	·
N#Cc1ccccc1OCC(=O)Nc1c(C(=O)C2CC2)oc2ccccc12	i	·	·	·	·
COc1ccc(Cn2nnnc2C(c2cc3cccc(C)c3[nH]c2=O)N2CCOCC2)cc1 (stereo unspecified)	i	·	·	·	·
COc1c(/C=N/Nc2nc(N3CCCCC3)nc(N3CCCCC3)n2)cccc1[N+](=O)[O-]	i	·	·	·	·
Cc1ccccc1OCC(=O)NCCC1=CCCCC1	-7.34*	-7.34	i	i	i
CC1(C)CC(NS(=O)(=O)c2ccc3ccccc3c2)CC(C)(C)N1	i	0.65	·	·	·
O=C(NC(=S)Nc1nc(-c2ccc(Br)cc2)cs1)c1ccco1	i	5.08	·	·	·
Cc1cccc2c1Sc1ccc(Cl)cc1CC2N1CCNCC1 (stereo unspecified)	-8.41*	-8.41	-42.0%*	-34.5%*	-27.5%*	KCNQ2 inh confirm=+
SMILES	KCNQ2 block	KCNQ2 pot	KCNQ2 inh conf	KCNQ1 spec	CHO Tl ctr	others
COc1cc(OC)c2c(-c3ccccc3)cc(=O)oc2c1C(CCN1CCCC(C)C1)c1ccc(N(C)C)cc1 (stereo unspecified)	i	·	·	·	·
Cc1cc(C)c(Cn2cnc3ccccc32)c(C)c1	i	·	·	·	·
O=c1c(C(c2ccccc2)c2c(O)nc3n(c2=O)CCS3)c(O)nc2n1CCS2	i	1.06	·	·	·
O=C(CCSc1ccc(Cl)c(Cl)c1)NC12CC3CC(CC(C3)C1)C2	-10.7*	-10.7	i	i	i
CCOC(=O)c1nn(-c2ccccc2)c(=O)cc1OCC(=O)Nc1ccccc1OCC	i	·	·	·	·
CC(C)CCNC(=O)CCCCn1c(=O)[nH]c2ccsc2c1=O	i	1.69	·	·	·
O=c1[nH]c2c(=O)[nH]cnc2nc1-c1ccccc1	i	·	·	·	·
Cc1ccc2c(CN3CCCCC3C)cc(=O)oc2c1 (stereo unspecified)	i	0.02	·	·	·
Cc1ccc(C(C)C)c(OCCNC(=S)Nc2cccc3ccccc23)c1	-6.66*	-6.66	i	i	i
Cc1cccc(OCC(=O)Nc2ccccc2C(F)(F)F)c1	i	·	·	·	·
O=C(N/N=C/c1ccc(F)cc1)c1cccc(NC(=O)c2ccccc2Cl)c1	i	1.59	·	·	·
O=C(Nc1ccccc1F)C1COc2ccccc2O1 (stereo unspecified)	i	·	·	·	·
COc1cccc(C(=O)Nc2cccc(C(=O)NCC(C)C)c2)c1	-6.69*	-6.69	i	i	i
CCc1cc(/C(Cc2csc(C)n2)=N/O)c(O)cc1O	-7.65*	-7.65	-37.5%*	-34.5%*	-28.5%*	KCNQ2 inh confirm=+
CCCCCOC(=O)CC(C(=O)OCCCCC)N1CCCCC1 (stereo unspecified)	-9.22*	-9.22	-34.5%*	-32.0%*	-29.5%*	KCNQ2 inh confirm=i
Cc1oc(-c2ccccc2)nc1CS(=O)CC(=O)NC1CCCC1 (stereo unspecified)	i	·	·	·	·
O=C(O)/C=C/C(=O)c1ccc2c(c1)NC(=O)CO2	i	·	·	·	·
O=C(/C=C/c1ccc(F)cc1)Nc1cc(S(=O)(=O)N2CCOCC2)ccc1N1CCCC1	i	·	·	·	·
Cc1cccc(N2CCN(C(=O)c3ccc(N4CCCC4=O)cc3)CC2C)c1 (stereo unspecified)	i	2.33	·	·	·
COc1ccc(NC(=O)CCC(=O)Nc2nnc(C3CCCCC3)s2)c(OC)c1	i	1.24	·	·	·
CCOCC(=O)Nc1c(C(=O)N2CCN(c3ncccn3)CC2)oc2ccccc12	i	0.31	·	·	·
COC(=O)/C(=C\Nc1ccc(Cl)c2ccccc12)c1ncc(C(F)(F)F)cc1Cl	-8.45*	-8.45	-18.0%*	i	i	KCNQ2 inh confirm=i
CCOc1cc(N2CCOCC2)c(OCC)cc1NC(=O)Cc1ccc(OC)c(OC)c1	i	·	·	·	·
CC(C)OC(=O)/C(=C/c1ccc2c(c1)c1ccccc1n2C)NC(=O)c1ccccc1	i	·	·	·	·
CN(C)CCNC(=O)/C(=C/c1ccc(-c2ccc(Cl)cc2)o1)NC(=O)c1ccccc1	i	·	·	·	·
SMILES	KCNQ2 block	KCNQ2 pot	KCNQ2 inh conf	KCNQ1 spec	CHO Tl ctr	others
CCOC(=O)c1ccc2c(c1)nc(COc1ccc3ccccc3c1)n2CC	-9.08*	-9.08	i	i	i
CC(=O)c1c(C)[nH]c(C(=O)Nc2nc(-c3ccc(Cl)cc3)cs2)c1C	i	0.73	·	·	·
COc1ccc(OC)c(NC(=O)NCCc2c[nH]c3ccccc23)c1	i	·	·	·	·
O=C(NCC(c1ccco1)N1CCc2ccccc2C1)c1ccc(Br)cc1 (stereo unspecified)	-9.7*	-9.7	-37.0%*	i	i	KCNQ2 inh confirm=+
CN(Cc1ccccc1)S(=O)(=O)c1ccc(Cl)c(C(=O)NCc2ccc3c(c2)OCO3)c1	i	·	·	·	·
COc1ccc(-c2csc(NCc3ccco3)n2)cc1C	i	·	·	·	·

From PubChem BioAssay
